Screening data from PubChem.
TNF death inh: inhibitors of TNF-alpha triggered necroptosis, primary screen, cell-based, Jurkat FADD-/-, single concentration; Jurkat FADD-/- TNF necroptosis rescue, ATP luminescence, 24 h; 0 = TNF only, 100 = no-TNF cells; activation (protection from cell death), % at 10 µM; 220,000 compounds, 0.068% hits; AID 463075, 2010;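 active = activation, meaning protection from cell death, of at least 50% relative to plate controls; inactive = activation below 50%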;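 also: necroptosis triggered by 40 ng/mL TNF-alpha added together with compound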
HMGR II inh: inhibitors of E. faecalis class II HMGR, primary screen, biochemical, Enterococcus faecalis; HMG-CoA reductase (Enterococcus faecalis, mvaE); purified E. faecalis HMGR, NADPH absorbance 340 nm kinetic; inhibition, % at 10 µM; 190,000 compounds, 0.41% hits;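 active = inhibition above a set limit, the median over all tested compounds plus 3 SD, cut at about 9.5% in these data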;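 also: enzyme runs in reverse so mevalonate oxidation gives rising NADPH absorbance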
14-3-3 Bad inh: inhibitors of 14-3-3 zeta/Bad binding, primary screen, biochemical, TR-FRET, bovine 14-3-3 zeta; 14-3-3 protein zeta/delta (Bos taurus), P63103; inhibition, % at 21.7 µM; TR-FRET 14-3-3zeta/Dy647-pBad peptide displacement, 1 h; 220,000 compounds, 0.71% hits; AID 781, 2007;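 active = inhibition above about 70%, limit read from the data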
Target sequence (P63103 whole entry, looked up): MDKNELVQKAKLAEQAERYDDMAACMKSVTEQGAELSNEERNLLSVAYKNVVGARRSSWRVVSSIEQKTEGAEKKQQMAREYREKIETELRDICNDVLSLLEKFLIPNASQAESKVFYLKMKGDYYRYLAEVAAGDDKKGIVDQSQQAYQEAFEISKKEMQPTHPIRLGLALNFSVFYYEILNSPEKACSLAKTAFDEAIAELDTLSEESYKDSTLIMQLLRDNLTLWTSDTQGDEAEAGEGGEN
ROMK primary: ROMK potassium channel modulators, primary screen, cell-based, thallium flux, MLSMR library; ATP-sensitive inward rectifier potassium channel 1 (Homo sapiens), P48048; 130,000 compounds, 2% hits; B-score at 10 µM; Tet-inducible ROMK, thallium flux fluorescence; actives lie on both sides;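 active = signal ratio slope over the read window, or its plate-corrected B-score, at least 3 SD from the plate mean, either direction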;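 also: B-score of the F/F0 ratio slope over 7 to 12 s after thallium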
m-calpain inh: inhibitors of pig calpain II, primary screen, biochemical, fluorogenic peptide substrate, 1536-well | purified calpain II, 30 min | inhibition, % at 16 µM | 220,000 compounds, 0.37% hits | AID 1236, 2008;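 active = inhibition above about 50%, limit read from the data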
zVAD death inh: inhibitors of zVAD-triggered necroptosis, primary screen, L929 cells. L929 zVAD necroptosis rescue, ATP luminescence, 24 h; with zVAD 60 µM. viability rescue, % at 10 µM. 220,000 compounds, 0.38% hits. AID 1377, 2008;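 active = activation, scaled between plate controls, above about 75%, limit read from the data; inactive = activation under that limit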
zVAD death conf: inhibitors of zVAD-triggered necroptosis in L929, confirmation, L929 cells, duplicate runs; L929 zVAD-induced necroptosis rescue, ATP luminescence, 24 h; activation (protection from necroptosis), % at 10 µM; 760 compounds, 16% hits; AID 463117, 2010; shares compounds with zVAD death inh;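 active = mean protection from necroptosis of at least 50% over duplicate tests; inactive = mean protection below 50%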
Hits are given with their value; - = inactive; . = no result given. Shown are actives, neighbours in structure and some others; about 3% of the full set was active somewhere.

SMILES	TNF death inh	HMGR II inh	14-3-3 Bad inh	ROMK primary	m-calpain inh	zVAD death inh	zVAD death conf
c1cnc2ccc(C(c3nnnn3C3CCCCC3)N3CCN(C4CCCCC4)CC3)cc2c1 (centres undefined)	-	.	.	.	.	77.4	69.6
CCOC(=O)Nc1ccc2c(c1)ncn2C1CCCCC1	-	-	-	-	-	84	-
O=C(CNS(=O)(=O)c1c(Cl)cccc1Cl)OCC(=O)N1CCN(c2ccccc2)CC1	-	-	-	-	-	-	.
O=c1nc(N/N=C/c2c[nH]c3ccccc23)cn[nH]1	-	.	-	-	-	-	.
CCOc1cc(CNc2ccccc2SC)ccc1O	-	-	-	-	-	-	.
CN(N)C(=S)Nc1ccc(F)cc1	-	-	-	.	-	-	.
CCC(=O)Nc1nc2cc(OC)ccc2s1	-	-	-	.	-	88.3	-
O=C(NCCCn1ccnc1)c1cc(-c2cccs2)on1	-	-	-	-	-	76.0	-
O=C(/C=C/c1cccc(F)c1)Nc1nccs1	-	-	-	-	-	87.8	76.4
Cc1ccc(NC(=S)NNC(=S)Nc2cccc(C(F)(F)F)c2)cc1	-	.	-	-	-	75.6	-
CCCCCC(=O)Nc1ccc(-c2csc(N)n2)cc1	-	-	-	-	-	-	.
O=C(Nc1ccc(Cl)c(Cl)c1)c1cccc(S(=O)(=O)NCc2cccnc2)c1	-	-	-	.	-	76.8	-
COc1cc(/C=N/Nc2nc3ccccc3s2)cc([N+](=O)[O-])c1O	-	.	-	-	-	76	-
CC12COC3(C(N)=O)CC1CCC32C (centres undefined)	-	-	-	.	-	-	.
CC(C)CCc1noc(CN2CCN(c3ccc(Cl)cn3)CC2)n1	-	-	-	-	-	-	.
CNc1nc(C)nc(N/N=C/c2ccccc2)n1	-	-	-	-	-	75.9	-
CSc1ccc(/C=N/NC(=O)COc2ccc(Br)cc2Cl)cc1	-	-	-	.	-	-	.
Cc1ncccc1C(=O)N1CCCC(CNC(=O)C2(c3ccc(Cl)cc3)CC2)C1 (centres undefined)	-	-	-	-	-	-	.
COc1cccc(NC(=O)N2CCCC2C(=O)NCc2ccccc2F)c1 (centres undefined)	-	-	-	-	-	-	.
COc1cc(/C=N/Nc2nc3ccccc3s2)ccc1OC(=O)c1ccccc1F	-	-	-	-	-	75	75
Brc1ccc(COn2ccnc2)cc1	61.3	-	-	-	-	91.4	74.9
COc1cc(OC)cc(C(=O)Oc2ccc(/C=N/Nc3nc4ccccc4s3)cc2OC)c1	-	-	-	-	-	77	-
CC(=O)Nc1cc(-c2ccc(Cl)cc2)[nH]n1	-	-	-	-	-	87.4	-
Cc1ccc(CC2SC(N)=NC2=O)cc1 (centres undefined)	-	-	-	-	-	83	-
CCCCN(Cc1cc2ccccc2[nH]c1=O)C(=O)c1ccccn1	-	-	-	-	-	-	.
SMILES	TNF death inh	HMGR II inh	14-3-3 Bad inh	ROMK primary	m-calpain inh	zVAD death inh	zVAD death conf
O=C(CSc1nnnn1-c1ccc2c(c1)OCCO2)Nc1nc2c(s1)CCCC2	-	-	-	.	-	83.6	73.6
Cc1ccc(C)c(N2CCN(S(=O)(=O)c3ccc4c(c3)CCC(=O)N4)CC2)c1	-	-	-	-	-	-	.
O=C(c1cc(C2CC2)on1)N1CCN(c2ccccc2)CC1	-	-	-	.	-	-	.
CC(C)c1ccc(NC(=O)N2CCc3ccccc3C2)cc1	-	-	-	-	-	76	-
CCOc1ccc2c(c1)nc(SCC(=O)c1ccc(Br)s1)n2C	-	-	-	.	-	-	.
COc1cc([N+](=O)[O-])ccc1NC(=O)CSc1nc2ccccc2n1-c1ccccc1	-	-	-	-	-	-	.
O=C(O)c1cccc(NC(=S)N/N=C/c2ccccc2OCc2ccc(Br)cc2)c1	-	-	-	.	-	-	.
CCOc1ccc(NC(=O)CC2C(=O)N(c3ccc(OC)cc3)C(=S)N2Cc2ccccn2)cc1 (centres undefined)	-	-	-	-	-	-	.
